In PubChem BioAssay AID1159580 (chemical genetic matrix, 2015):
Several values for one entry are separate records, joined by “and”; a condition that tells them apart may be missing. Identical values can stand only once. Among all 5,500 compounds or so, about 2,000 (36%) were called active. Not shown: some 18% with an inconclusive outcome. Rule as the data show it: active = normalized growth mostly below about 0.91 (no sharp cut-off); inconclusive = no clear call, values can overlap the other calls; inactive = mostly above about 0.92. The list shows a part of the results.

Experiment: chemical genetic growth profiling, strain panel (AID 1159580);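 also: tested at 20 µM; growth read once vehicle control cultures reached saturation at 30 °C; 1 = growth at the plate median or of vehicle wells; lower values mean less growth of the strain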
Details: S. cerevisiae deletion strains, growth OD

Measured: normalized growth

CN1Cc2c(N)cccc2C(c2ccccc2)C1 (centres undefined)
inactive: locus YAL013W, strain DEP1, stronger effect = lower value 1.01 | locus YAL021C, strain ccr4, stronger effect = lower value 0.991 | locus YAL026C, strain drs2, stronger effect = lower value 0.997 | locus YAL030W, strain snc1, stronger effect = lower value 0.996 | locus YAL040C, strain CLN3, stronger effect = lower value 0.991 | locus YBL061C, strain skt5, stronger effect = lower value 1.01 | locus YBR009C, strain hhf1, stronger effect = lower value 1.02 | locus YBR021W, strain FUR4, stronger effect = lower value 1.01 | locus YBR023C, strain chs3, stronger effect = lower value 1.02 | locus YBR171W, strain sec66, stronger effect = lower value 1.02 | locus YBR229C, strain ROT2, stronger effect = lower value 1.01 | locus YBR231C, strain swc5, stronger effect = lower value 1 | locus YBR279W, strain paf1, stronger effect = lower value 1.03 | locus YCL011C, strain gbp2, stronger effect = lower value 1 | locus YCL016C, strain dcc1, stronger effect = lower value 0.997 | locus YCL029C, strain bik1, stronger effect = lower value 1 | locus YCL061C, strain MRC1 (second series), stronger effect = lower value 0.989 | locus YCL069W, strain vba3, stronger effect = lower value 1.01 | locus YCR088W, strain abp1, stronger effect = lower value 1.01 | locus YDL005C, strain med2, stronger effect = lower value 1 | locus YDL035C, strain GPR1, stronger effect = lower value 1.02 | locus YDL040C, strain nat1, stronger effect = lower value 1.01 | locus YDL074C, strain BRE1, stronger effect = lower value 0.993 | locus YDL101C, strain DUN1, stronger effect = lower value 1.01 | locus YDL134C, strain PPH21, stronger effect = lower value 1.01 | locus YDL185W, strain tfp1, stronger effect = lower value 1.01 | locus YDL192W, strain arf1, stronger effect = lower value 1.02 | locus YDR001C, strain nth1, stronger effect = lower value 1.01 | locus YDR069C, strain doa4, stronger effect = lower value 1.02 | locus YDR101C, strain arx1, stronger effect = lower value 1.01 | locus YDR137W, strain rgp1, stronger effect = lower value 1.01 | locus YDR150W, strain NUM1, stronger effect = lower value 1 | locus YDR159W, strain sac3, stronger effect = lower value 1 | locus YDR162C, strain NBP2, stronger effect = lower value 1.02 | locus YDR195W, strain ref2 1.02 | locus YDR297W, strain sur2, stronger effect = lower value 1.01 | locus YDR318W, strain mcm21, stronger effect = lower value 1.02 | locus YDR334W, strain swr1, stronger effect = lower value 1.01 | locus YDR335W, strain msn5, stronger effect = lower value 1.02 | locus YDR363W, strain ESC2, stronger effect = lower value 0.963 | locus YDR388W, stronger effect = lower value 1.02 | locus YDR392W, strain spt3, stronger effect = lower value 0.938 | locus YDR502C, strain sam2, stronger effect = lower value 1.01 | locus YEL003W, strain gim4, stronger effect = lower value 1.01 | locus YEL037C, strain rad23, stronger effect = lower value 1.01 | locus YEL061C, strain CIN8 (second series), stronger effect = lower value 1 | locus YEL061C, strain CIN8, stronger effect = lower value 1 | locus YER002W, strain NOP16, stronger effect = lower value 1.01 | locus YER015W, strain faa2, stronger effect = lower value 1.02 | locus YER016W, strain bim1, stronger effect = lower value 1.01 | locus YER110C, stronger effect = lower value 1.02 | locus YER111C, strain swi4, stronger effect = lower value 1.01 | locus YER155C, strain BEM2 (second series), stronger effect = lower value 1.01 | locus YER155C, strain BEM2, stronger effect = lower value 1.01 | locus YER167W, strain BCK2, stronger effect = lower value 1.02 | locus YFR010W, strain ubp6, stronger effect = lower value 1.03 | locus YGL078C, strain dbp3, stronger effect = lower value 1 | locus YGL086W, strain mad1, stronger effect = lower value 0.999 | locus YGL167C, strain pmr1, stronger effect = lower value 1.01 | locus YGL173C, strain kem1, stronger effect = lower value 1.02 | locus YGL227W, strain vid30, stronger effect = lower value 1.01 | locus YGL240W, strain doc1, stronger effect = lower value 1.02 | locus YGL248W, strain PDE1, stronger effect = lower value 0.991 | locus YGL253W, strain hxk2, stronger effect = lower value 1 | locus YGR078C, strain PAC10, stronger effect = lower value 0.991 | locus YGR135W, strain pre9, stronger effect = lower value 1.04 | locus YGR229C, strain SMI1, stronger effect = lower value 1.02 | locus YGR252W, strain gcn5, stronger effect = lower value 1 | locus YHR013C, strain ard1, stronger effect = lower value 0.995 | locus YHR027C, strain rpn1, stronger effect = lower value 1.02 | locus YHR030C, strain SLT2, stronger effect = lower value 1.01 and 1.07 | locus YHR079C, strain IRE1 (second series), stronger effect = lower value 1.01 | locus YHR079C, strain IRE1, stronger effect = lower value 0.985 | locus YHR094C, strain hxt1, stronger effect = lower value 1.02 | locus YHR129C, strain ARP1, stronger effect = lower value 1.01 | locus YHR142W, strain chs7, stronger effect = lower value 1.01 | locus YHR200W, strain rpn10, stronger effect = lower value 1.02 | locus YIL066C, strain RNR3, stronger effect = lower value 1 | locus YIL073C, strain SPO22, stronger effect = lower value 1.08 | locus YIL125W, strain kgd1, stronger effect = lower value 1.01 | locus YIR030C, strain dcg1, stronger effect = lower value 1.01 | locus YJL092W, strain hpr5, stronger effect = lower value 1.01 | locus YJL095W, strain BCK1 (second series), stronger effect = lower value 1.01 | locus YJL095W, strain BCK1, stronger effect = lower value 0.983 and 0.981 | locus YJL115W, strain asf1, stronger effect = lower value 1.02 | locus YJL129C, strain trk1, stronger effect = lower value 1 | locus YJL134W, strain LCB3, stronger effect = lower value 1.01 | locus YJL154C, strain vps35, stronger effect = lower value 1.01 | locus YJL164C, strain tpk1, stronger effect = lower value 0.981 | locus YJL166W, strain qcr8, stronger effect = lower value 1.01 | locus YJL168C, strain set2, stronger effect = lower value 1.01 | locus YJL187C, strain SWE1 (second series), stronger effect = lower value 0.983 | locus YJR043C, strain POL32, stronger effect = lower value 0.973 | locus YJR066W, strain TOR1, stronger effect = lower value 0.933
